Measured values: the supplement of paper PMC7411054
Structures can show the parent of a compound that is named as a salt.

Assays:
Assay in all cases: lowest phenotypically active concentration; higher = less potent
Conditions in all cases: treatment time: 24 h
HepG2-ACTB-RAB5A = tested on: HepG2-ACTB-RAB5A
Procedure, shortened: (§1)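 Fifteen reporter lines derived from A549, HepG2 and WPMY1 cells by gene editing, carrying BFP for segmentation plus GFP and RFP/FusionRed markers, were exposed to 0.3, 1, 3 or 9 µM for 24 h in four wells each and imaged live. Live-cell features from each well were normalised to solvent control wells. A well set counted as deviating when ≥3 of 4 wells lay beyond the 95th percentile of control Euclidean distances, and as reproducible when the median replicate Pearson correlation exceeded the 95th percentile of non-replicates. Phenotypic activity was assigned only when both criteria were met.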

HepG2-CANX-COX4 = tested on: HepG2-CANX-COX4
Procedure, shortened: as §1

HepG2-GM130-SQSTM1 = tested on: HepG2-GM130-SQSTM1
Procedure, shortened: as §1

HepG2-TP53BP1-CLTA = tested on: HepG2-TP53BP1-CLTA
Procedure, shortened: as §1

HepG2-TUBA1B-RELA = tested on: HepG2-TUBA1B-RELA
Procedure, shortened: as §1

WPMY1-ACTB-RAB5A = tested on: WPMY1-ACTB-RAB5A
Procedure, shortened: as §1

WPMY1-CANX-COX4 = tested on: WPMY1-CANX-COX4
Procedure, shortened: as §1

WPMY1-GM130-SQSTM1 = tested on: WPMY1-GM130-SQSTM1
Procedure, shortened: as §1

WPMY1-TP53BP1-CLTA = tested on: WPMY1-TP53BP1-CLTA
Procedure, shortened: as §1

WPMY1-TUBA1B-RELA = tested on: WPMY1-TUBA1B-RELA
Procedure, shortened: as §1

Measured: lowest phenotypically active concentration

O=C1c2c(O)ccc(O)c2C(=O)c2c(NCCNCCO)ccc(NCCNCCO)c21 [mitoxantrone]
≤ 0.3 µM: all assays above

Oc1ccc(-c2nc(-c3ccc(F)cc3)c(-c3ccncc3)[nH]2)cc1
≤ 0.3 µM: HepG2-GM130-SQSTM1
9 µM: WPMY1-ACTB-RAB5A | WPMY1-CANX-COX4 | WPMY1-TP53BP1-CLTA
1 µM: HepG2-CANX-COX4 | HepG2-TP53BP1-CLTA
3 µM: all other assays above

Cc1c[nH]c2nccc(Oc3c(F)cc(Nc4cc(Cl)nc(N)n4)cc3F)c12
1 µM: WPMY1-TP53BP1-CLTA
≤ 0.3 µM: all other assays above

CCCCc1oc2ccccc2c1C(=O)c1cc(I)c(OCCN(CC)CC)c(I)c1 [amiodarone]
3 µM: HepG2-TUBA1B-RELA
9 µM: all other assays above

CC(C)(C)c1cnc(CSc2cnc(NC(=O)C3CCNCC3)s2)o1
≤ 0.3 µM: all assays above

CON(C)C(=O)N1N=C(c2cc(F)ccc2F)S[C@@]1(CCCN)c1ccccc1 [ARRY 520 trifluoroacetate]
≤ 0.3 µM: all assays above

Oc1cccc(Nc2ccnc3cc(-c4cccc(CN5CCOCC5)c4)sc23)c1 [LCB 03-0110 dihydrochloride]
1 µM: HepG2-ACTB-RAB5A | HepG2-CANX-COX4 | HepG2-TUBA1B-RELA
3 µM: all other assays above

COc1cc2c(Nc3ccc(Br)cc3F)ncnc2cc1OCC1CCN(C)CC1 [vandetanib]
1 µM: HepG2-TUBA1B-RELA
9 µM: WPMY1-TP53BP1-CLTA
3 µM: all other assays above

CNC(=O)Nc1ccc(-c2nc(N3CC4CCC(C3)O4)c3cnn(C4CCC5(CC4)OCCO5)c3n2)cc1
≤ 0.3 µM: all assays above

COc1ccc(-c2cc3c(C)nc(N)nc3n([C@H]3CC[C@H](OCCO)CC3)c2=O)cn1
≤ 0.3 µM: all assays above

CC[C@H](CO)Nc1nc(NCc2ccc(-c3ccccn3)cc2)c2ncn(C(C)C)c2n1
≤ 0.3 µM: all assays above

COc1cc2c(NC3CCN(C(C)C)CC3)nc(N3CCC(F)(F)CC3)nc2cc1OCCCN1CCCC1
≤ 0.3 µM: HepG2-ACTB-RAB5A | HepG2-GM130-SQSTM1 | HepG2-TUBA1B-RELA | WPMY1-GM130-SQSTM1
1 µM: all other assays above

CN1CCC(=C2c3ccccc3CC(=O)c3sccc32)CC1 [ketotifen]
3 µM: HepG2-TUBA1B-RELA
9 µM: all other assays above

CC(C)n1nc(-c2cc3cc(O)ccc3[nH]2)c2c(N)ncnc21
3 µM: HepG2-TP53BP1-CLTA | WPMY1-TUBA1B-RELA
≤ 0.3 µM: HepG2-CANX-COX4 | HepG2-GM130-SQSTM1
1 µM: all other assays above

Cc1ccc(NC(=O)CCCCCC(=O)Nc2ccccc2N)cc1
1 µM: HepG2-ACTB-RAB5A
3 µM: HepG2-GM130-SQSTM1 | HepG2-TP53BP1-CLTA | WPMY1-CANX-COX4 | WPMY1-TP53BP1-CLTA
9 µM: all other assays above

CC1=C(C(=O)Nc2cc3cn[nH]c3cc2F)C(c2ccc(C(F)(F)F)cc2)CC(=O)N1 (stereo not given)
3 µM: WPMY1-TP53BP1-CLTA
≤ 0.3 µM: all other assays above

COc1cc2nc(N3CCCN(C)CC3)nc(NC3CCN(Cc4ccccc4)CC3)c2cc1OC
≤ 0.3 µM: HepG2-ACTB-RAB5A | HepG2-GM130-SQSTM1 | HepG2-TUBA1B-RELA | WPMY1-GM130-SQSTM1
1 µM: all other assays above

C[C@@H](CN1CCC(n2c(=O)[nH]c3cc(Cl)ccc32)CC1)NC(=O)c1ccc2ccccc2c1
3 µM: HepG2-TUBA1B-RELA
9 µM: all other assays above

Cc1cn(CCN2CCN(c3ccccc3-c3cc(C#N)cc(C(=O)NCCCN4CCCC4)c3)CC2)c2ccccc12
9 µM: HepG2-CANX-COX4
1 µM: HepG2-ACTB-RAB5A
3 µM: all other assays above

CC(C)(N)c1cc(C(=O)N[C@@H]2CCc3ccc(OC4=C5CCC(=O)N=C5NC=C4)cc3C2)cc(C(F)(F)F)c1 [ML 786 dihydrochloride]
1 µM: WPMY1-ACTB-RAB5A | WPMY1-CANX-COX4 | WPMY1-GM130-SQSTM1 | WPMY1-TP53BP1-CLTA
9 µM: WPMY1-TUBA1B-RELA
≤ 0.3 µM: all other assays above

CC[C@@H]1C(=O)N(C)c2cnc(Nc3ccc(C(=O)NC4CCN(C)CC4)cc3OC)nc2N1C1CCCC1
1 µM: HepG2-CANX-COX4
≤ 0.3 µM: all other assays above

COc1cc(OC2CCN(C)CC2)ccc1Nc1ncc2c(n1)n(C1CCCC1)c(=O)n2C
3 µM: HepG2-ACTB-RAB5A | HepG2-GM130-SQSTM1
9 µM: all other assays above

CCOC(=O)Nc1cc(-c2ccc(C)c(NS(C)(=O)=O)c2)nn2c(C)nnc12 [Bromosporine]
≤ 0.3 µM: HepG2-ACTB-RAB5A | HepG2-CANX-COX4
1 µM: all other assays above

CCCC1(CCC)CCC2(CCN(CCCN(CC)CC)C2)CC1 [Atiprimod dihydrochloride]
≤ 0.3 µM: HepG2-TUBA1B-RELA
1 µM: all other assays above

Cc1ccc(NC(=O)c2ccc(CN3CCN(C)CC3)cc2)cc1Nc1nc(-c2cccnc2)cs1 [masitinib]
≤ 0.3 µM: WPMY1-GM130-SQSTM1
9 µM: HepG2-TUBA1B-RELA | WPMY1-TP53BP1-CLTA | WPMY1-TUBA1B-RELA
3 µM: all other assays above

COCC(=O)O[C@]1(CCN(C)CCCc2nc3ccccc3[nH]2)CCc2cc(F)ccc2[C@@H]1C(C)C [mibefradil]
3 µM: HepG2-TUBA1B-RELA
9 µM: all other assays above

C[C@@H]1CN(CC(=O)Nc2ccc3c(c2)Cc2cccc(-c4cc(=O)cc(N5CCOCC5)o4)c2S3)C[C@H](C)O1
9 µM: WPMY1-TUBA1B-RELA
1 µM: HepG2-ACTB-RAB5A
3 µM: all other assays above

Nc1cccc(-c2cc3c(Oc4cccc(O)c4)ncnc3[nH]2)c1
1 µM: HepG2-ACTB-RAB5A
9 µM: HepG2-CANX-COX4 | WPMY1-CANX-COX4 | WPMY1-GM130-SQSTM1 | WPMY1-TUBA1B-RELA
3 µM: all other assays above

CN[C@H]1CC[C@@H](c2ccc(Cl)c(Cl)c2)c2ccccc21 [sertraline]
9 µM: HepG2-CANX-COX4
3 µM: all other assays above
